# Reference: PubChem BioAssay (NCATS)
# Records with an inconclusive call do not appear. Where a call stands in place of a potency, no number is given. Values without a mark were called inactive. Activity calls are given as the source filed them. The call rests on the fitted dose curve; in most records, active means well fitted curve in the direction sought with a large enough effect; inconclusive means small, poorly fitted or top-dose-only effect, or another doubt; inactive means no such curve, though single readings can be large; an effect the other way counts as inactive or inconclusive.
# Columns and labels:
# MCC-13 = experiment: qHTS assay to identify novel small-molecules to repurpose for Merkel cell carcinoma treatment (AID 1296009); details: MCC and control cell lines, CellTiter-Glo viability, 72 h; series mostly up to 46 µM; further: nearly all actives have a fitted effect of over 60% in size
# Outline: (§1)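 Cell viability, measured as CellTiter-Glo luminescence, was normalized between DMSO and no-cell wells. The cells had been exposed to 8- or 11-point compound dilutions for 72 hr at 37 degree celsius.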
# MCC-26 = experiment: as above; details: MCC and control cell lines, CellTiter-Glo viability, 72 h; series mostly up to 46 µM
# Outline: as §1
# MKL-1 = experiment: as above; details: MCC and control cell lines, CellTiter-Glo viability, 72 h; series mostly up to 46 µM
# Outline: as §1
# MKL-2 = experiment: as above; details: MCC and control cell lines, CellTiter-Glo viability, 72 h; series mostly up to 46 µM
# Outline: as §1
# NIH3T3 = experiment: as above; details: MCC and control cell lines, CellTiter-Glo viability, 72 h; at 44.8 µM (top of the series) unless noted
# Outline: as §1
# UISO = experiment: as above; details: MCC and control cell lines, CellTiter-Glo viability, 72 h; series mostly up to 46 µM
# Outline: as §1
# WaGa = experiment: as above; details: MCC and control cell lines, CellTiter-Glo viability, 72 h; series mostly up to 46 µM
# Outline: as §1
# C33A = experiment: Primary qHTS to identify gynecologic anti-cancer compounds using libraries of approved drugs and bioactive compounds (AID 1345084); details: Gynecologic cancer cell panel viability, ATPlite luminescence, 48 h; series mostly up to 57.5 µM; further: nearly all actives have a fitted effect of over 55% in size
# Outline: (§2)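 Five-concentration response, 48 h; readout is ATP-driven luciferase luminescence.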
# CAOV3 = experiment: as above; details: Gynecologic cancer cell panel viability, ATPlite luminescence, 48 h; series mostly up to 57.5 µM
# Outline: as §2
# CASKI = experiment: as above; details: Gynecologic cancer cell panel viability, ATPlite luminescence, 48 h; series mostly up to 57.5 µM
# Outline: as §2
# Es-2 = experiment: as above; details: Gynecologic cancer cell panel viability, ATPlite luminescence, 48 h; series mostly up to 57.5 µM
# Outline: as §2
# HeLa = experiment: as above; details: Gynecologic cancer cell panel viability, ATPlite luminescence, 48 h; series mostly up to 57.5 µM
# Outline: as §2
# Hek293T = experiment: as above; details: Gynecologic cancer cell panel viability, ATPlite luminescence, 48 h, control line for the selectivity index; series mostly up to 57.5 µM
# Outline: as §2
# JEG-3 = experiment: as above; details: Gynecologic cancer cell panel viability, ATPlite luminescence, 48 h; series mostly up to 57.5 µM
# Outline: as §2
# OV90 = experiment: as above; details: Gynecologic cancer cell panel viability, ATPlite luminescence, 48 h; series mostly up to 57.5 µM
# Outline: as §2
# PA-1 = experiment: as above; details: Gynecologic cancer cell panel viability, ATPlite luminescence, 48 h; series mostly up to 57.5 µM
# Outline: as §2
# SKOV3 = experiment: as above; details: Gynecologic cancer cell panel viability, ATPlite luminescence, 48 h; series mostly up to 57.5 µM
# Outline: as §2
# Tov-21-G = experiment: as above; details: Gynecologic cancer cell panel viability, ATPlite luminescence, 48 h; series mostly up to 57.5 µM
# Outline: as §2
# Tov112D = experiment: as above; details: Gynecologic cancer cell panel viability, ATPlite luminescence, 48 h; series mostly up to 57.5 µM
# Outline: as §2
# [1] = Drug repurposing screens with cells derived from glioblastoma tumor samples (AID 1345199); details: GBM patient neurospheres viability, ATP luminescence, 48 h; further: nearly all actives have a fitted effect of over 40% in size; further: potency means the concentration at half of the fitted maximal effect
# Outline: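 Primary testing used CD133+ neurospheres from four GBM patients, seven concentrations, 48 h exposure and ATP-based viability; confirmation added three slower-growing patient lines.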
# [2] = at 45.9 µM (top of the series), tumour line B
# [3] = at 45.9 µM (top of the series), tumour line D
smiles,measurement,setting,value
C[C@H]1CNCCc2ccc(Cl)cc21,Potency,MCC-13,inactive
same,Potency,MCC-26,inactive
same,Potency,MKL-1,inactive
same,Potency,MKL-2,inactive
same,outcome,NIH3T3,inactive
same,Potency,UISO,inactive
same,Potency,WaGa,inactive
same,Potency,C33A,inactive
same,Potency,CAOV3,inactive
same,Potency,CASKI,inactive
same,Potency,Es-2,inactive
same,Potency,HeLa,inactive
same,Potency,Hek293T,inactive
same,Potency,JEG-3,inactive
same,Potency,OV90,inactive
same,Potency,PA-1,inactive
same,Potency,SKOV3,inactive
same,Potency,Tov-21-G,inactive
same,Potency,Tov112D,inactive
same,"activity, negative = cell killing",[1]; [2],-18.8%
same,"activity, negative = cell killing",[1]; [3],-14.1%
same,Potency,[1]; tumour line A,11.2 µM (active)
Nc1ccc(N)cc1,Potency,MCC-13,inactive
same,Potency,MCC-26,inactive
same,Potency,MKL-1,inactive
same,Potency,MKL-2,inactive
same,Potency,UISO,inactive
same,Potency,WaGa,inactive
same,Potency,C33A,inactive
same,Potency,CAOV3,inactive
same,Potency,CASKI,inactive
same,Potency,Es-2,inactive
same,Potency,HeLa,inactive
same,Potency,Hek293T,inactive
same,Potency,JEG-3,inactive
same,Potency,OV90,inactive
same,Potency,PA-1,inactive
same,Potency,SKOV3,inactive
same,Potency,Tov-21-G,inactive
same,Potency,Tov112D,inactive
same,"activity, negative = cell killing",[1]; [2],-10.5%
same,"activity, negative = cell killing",[1]; [3],-20.4%
CCN1CCCC1CNC(=O)C(O)(c1ccccc1)c1ccccc1 (configuration not stated),Potency,MCC-13,inactive
same,Potency,MCC-26,inactive
same,Potency,MKL-1,inactive
same,Potency,MKL-2,inactive
same,outcome,NIH3T3,inactive
same,Potency,UISO,inactive
same,Potency,WaGa,inactive
same,Potency,C33A,inactive
same,Potency,CASKI,inactive
same,Potency,Es-2,inactive
same,Potency,HeLa,inactive
same,Potency,Hek293T,inactive
same,Potency,JEG-3,inactive
same,Potency,OV90,inactive
same,Potency,PA-1,inactive
same,Potency,SKOV3,inactive
same,Potency,Tov-21-G,inactive
same,Potency,Tov112D,inactive
O=C1CN2CCOC2(c2ccccc2Cl)c2cc(Cl)ccc2N1 (configuration not stated),Potency,MCC-13,inactive
same,Potency,MCC-26,inactive
same,Potency,MKL-1,inactive
same,Potency,MKL-2,inactive
same,outcome,NIH3T3,inactive
same,Potency,UISO,inactive
same,Potency,WaGa,inactive
same,Potency,C33A,inactive
same,Potency,CAOV3,inactive
same,Potency,CASKI,inactive
same,Potency,Es-2,inactive
same,Potency,HeLa,inactive
same,Potency,Hek293T,inactive
same,Potency,JEG-3,inactive
same,Potency,OV90,inactive
same,Potency,PA-1,inactive
same,Potency,SKOV3,inactive
same,Potency,Tov-21-G,inactive
same,Potency,Tov112D,inactive
O=C(O)Cc1ccccc1,Potency,MCC-13,inactive
same,Potency,MCC-26,inactive
same,Potency,MKL-1,inactive
same,Potency,MKL-2,inactive
same,outcome,NIH3T3,inactive
same,Potency,UISO,inactive
same,Potency,WaGa,inactive
same,Potency,C33A,inactive
same,Potency,CASKI,inactive
same,Potency,Es-2,inactive
same,Potency,HeLa,inactive
same,Potency,Hek293T,inactive
same,Potency,JEG-3,inactive
same,Potency,PA-1,inactive
same,Potency,SKOV3,inactive
same,Potency,Tov-21-G,inactive
same,Potency,Tov112D,inactive
same,"activity, negative = cell killing",[1]; [2],-8.63%
same,"activity, negative = cell killing",[1]; [3],-22.9%
same,"activity, negative = cell killing","[1]; at 46 µM (top of the series), tumour line A",-19.6%
ClCCCN1CCN(c2cccc(Cl)c2)CC1,Potency,MCC-13,inactive
same,Potency,MCC-26,inactive
same,Potency,MKL-1,inactive
same,Potency,MKL-2,inactive
same,outcome,NIH3T3,inactive
same,Potency,UISO,inactive
same,Potency,C33A,inactive
same,Potency,CAOV3,inactive
same,Potency,CASKI,inactive
same,Potency,Es-2,inactive
same,Potency,HeLa,inactive
same,Potency,Hek293T,inactive
same,Potency,JEG-3,inactive
same,Potency,OV90,inactive
same,Potency,PA-1,inactive
same,Potency,SKOV3,inactive
same,Potency,Tov-21-G,inactive
same,Potency,Tov112D,inactive
COP(=S)(OC)Oc1ccc(S(N)(=O)=O)cc1,Potency,MCC-13,inactive
same,Potency,MCC-26,inactive
same,Potency,MKL-1,inactive
same,Potency,MKL-2,inactive
same,Potency,UISO,inactive
same,Potency,WaGa,inactive
same,Potency,C33A,inactive
same,Potency,CAOV3,inactive
same,Potency,CASKI,inactive
same,Potency,Es-2,inactive
same,Potency,HeLa,inactive
same,Potency,Hek293T,inactive
same,Potency,JEG-3,inactive
same,Potency,OV90,inactive
same,Potency,PA-1,inactive
same,Potency,SKOV3,inactive
same,Potency,Tov-21-G,inactive
same,Potency,Tov112D,inactive
same,"activity, negative = cell killing",[1]; [2],-9.2%
same,"activity, negative = cell killing",[1]; [3],-4.94%
